Consider 6 molecules from PubChem BioAssay (NCATS).

The target of assay [1] is ATP-dependent DNA helicase Q1 (Homo sapiens) (UniProt P46063). Description: qHTS Validation Assay for Inhibitors of RecQ-Like Dna Helicase 1 (RECQ1) (AID 2353). The gist of the method: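 50 nM RECQ1T1 preincubated 15 min with compound in Tris pH 8.0 buffer with MgCl2, DTT, Tween-20 and 2.5 ug/ml poly(dI-dC); started with 200 nM TAMRA/BHQ-2 forked duplex and 2 mM ATP. Unwinding read as fluorescence (525/598 nm), two reads 2 h apart.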
In general terms: In qHTS, concentration-response curves come from the screen itself.

Assay [2] in a line: Cytometric Cell-Based qHTS for Inhibitors of the mTORC1 Signaling Pathway in MEF (Tsc2-/-, p53-/-) Cells (AID 2660).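 Further: percent of cells above a phospho-rpS6 to PI ratio cutoff in each well; series mostly up to about 38 µM.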 The gist of the method:
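Readout: Alexa-488 phospho-rpS6 (Ser235/236) intensity divided by PI intensity, thresholded against 7.5 nM rapamycin wells and reported as % positive cells. PI cell count served as the viability measure. Compound exposure was 24 hrs at 37 degree Celsius.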

Assay [3] in a line: High Content Imaging Cell-Based qHTS for Inhibitors of the mTORC1 Signaling Pathway in MEF (Tsc2-/-, p53-/-) Cells (AID 2666).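 Further: percent of cells scored positive for phospho-rpS6 Ser235/236 immunostaining by imaging.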 The gist of the method: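 Read-out: % positive cells per well, with thresholds from highest- and lowest-signal wells, based on phospho-rpS6 (Ser235/236) intensity normalized to Hoechst nuclear stain. Cells: Tsc2-/-, p53-/- MEFs carrying empty vector; compound 24 hrs, 37 degree Celsius.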

Assay [4] can be described thus: Cytometry Cell-Based qHTS for Inhibitors of the mTORC1 Signaling Pathway in MEF cells (AID 2668). Further: potency means the concentration at half of the fitted maximal effect. The method, boiled down: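 Tsc2-/-, p53-/- MEFs re-expressing WT Tsc2; cpd 24 hrs, 37 degree Celsius; PFA fix, Alexa-488 p-rpS6 (Ser235/236) Ab 2 hrs RT, PI counterstain; Acumen 488nm scan; p-S6/PI ratio → % positive cells; PI count = viability.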
The nature of assay [5]: Validation screen for small molecules that induce DNA re-replication in MCF 10A normal breast cells (AID 463097). Further: nearly all actives have a fitted effect of over 60% in size. The gist of the method:
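Image-based qHTS: normal breast cells are incubated with compound for 48 hr, stained with Hoechst, and scanned for total nuclear fluorescence. Compounds raising the fraction of nuclei with elevated DNA content count as re-replication inducers.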

Assay [6] addresses Ubiquitin carboxyl-terminal hydrolase 2 (Homo sapiens) (UniProt O75604). Kind of assay: qHTS Validation Assay for Inhibitors of Ubiquitin-specific Protease USP2a Using CHOP2 as the Reporter (AID 463106). The gist of the method: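 USP2 core (10nM final) was preincubated with compound for 30min at RT in 20mM Tris-HCl pH 8.0, 2mM CaCl2, 2mM beta-mercaptoethanol, 0.05% CHAPS. Ub-CHOP2 and reporter substrate (25nM each) were added, and fluorescence (Ex 485/Em 531nm) was read after 60min.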

The target of assay [7] is DNA polymerase III PolC-type (Bacillus subtilis (strain 168)) (UniProt P13267). Description: qHTS Validation Assay for the Inhibitors of DNA Replication in Gram-Positive Bacteria (AID 485295).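 Further: reconstituted holoenzyme with PolC plus beta clamp SSB and primase; PicoGreen fluorescence of double-stranded DNA made on primed circular M13 template; series mostly up to about 57 µM.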 The method, boiled down: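 First, compound is mixed with the reconstituted replication complex and held at room temperature. Next, circular single-stranded M13Gori with nucleotides starts synthesis. Finally, PicoGreen in EDTA halts the reaction and stains double-stranded product for fluorescence reading.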

In assay [8] the target is Tumor susceptibility gene 101 protein (Homo sapiens) (UniProt Q99816). Kind of assay: qHTS Validation Assay for Iinhibitors of HIV-1 Budding by Blocking the Interaction of PTAP/TSG101 (AID 485342; calls by dose curve). The gist of the method:
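Binding of a FITC-tagged PTAP-motif peptide (50 nM) to the Tsg101 binding domain (10 uM) is monitored by fluorescence polarization. Compounds are pin-delivered before peptide addition, and incubation runs 20 min at room temperature.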

A short description of assay [9]: qHTS Validation Assay to Find Inhibitors of Chronic Active B-Cell Receptor Signaling (AID 485345; active means well fitted curve in the direction sought with a large enough effect in the main read-out, with a control signal flat, not every such curve was filed as active). The gist of the method:
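TMD8 ABC-DLBCL cells with dox-inducible green luciferase–IκBα fusion and red native luciferase; compounds 46 uM–3 nM, 4 h at 37C with doxycycline in 0.5% FBS IMDM. Green/red ratio normalized to basal and 10 uM MG-132.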

The target of assay [10] is ATP-dependent 6-phosphofructokinase (Trypanosoma brucei brucei) (UniProt O15648). Description: qHTS Validation Assay to Find Inhibitors of T. brucei phosphofructokinase (AID 485368). The gist of the method: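 Compounds (up to 57 uM, titration series) were pinned into substrate buffer, then 1.25 nM PFK added; after 45 min at room temperature, ADP product was quantified by ADP-Glo luminescence and concentration-response curves fitted.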

A short description of assay [11]: Quantitative high throughput screen for delayed death inhibitors of the malarial parasite plastid, 96 hour incubation (AID 488745). Further: nearly all actives have a fitted effect of over 70% in size. Further: potency means the concentration at half of the fitted maximal effect. The gist of the method: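 Growth of reporter-bearing P. falciparum in red cells is measured after 96 h with compound, covering two erythrocytic cycles. Luminescence from the integrated luciferase serves as the growth signal.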
Assay [12] is described as follows: Quantitative high throughput screen for delayed death inhibitors of the malarial parasite plastid, 48 hour incubation (AID 488752). Further: nearly all actives have a fitted effect of over 65% in size. Further: potency means the concentration at half of the fitted maximal effect. The method, boiled down: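 One parasite generation (48 h, 37 C, 5% CO2) of luciferase-reporter P. falciparum in erythrocytes is run with test compound; decreased luminescence indicates inhibited growth.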
For assay [13], the target named is Thioredoxin reductase 1, cytoplasmic (Rattus norvegicus) (UniProt O89049). Description: qHTS Assay for Substrates of Mammalian Selenoprotein Thioredoxin Reductase 1 (TrxR1) (AID 488772).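 Further: NADPH fluorescence in the first read after selenite addition and not the 8 min delta; series mostly up to about 57 µM; a drop in NADPH fluorescence below the no-compound background marks a TrxR1 substrate.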 The gist of the method:
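Quantitative HTS in Tris-HCl buffer at pH 7.5 with EDTA and Tween-20, using rat TrxR1, 400 uM NADPH and 400 uM selenite (final). A fall in initial NADPH fluorescence relative to background marked substrate behaviour.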

Assay [14] deals with Flap endonuclease 1 (Homo sapiens) (UniProt P39748). Description: qHTS Validation Assay for the Inhibitors of Human Flap endonuclease 1 (FEN1) (AID 488816). The gist of the method:
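FEN1, dispensed as a 10 nM reagent, was preincubated with pin-transferred compounds for 15 min at room temperature before substrate was added (50 nM final). Plates were read at 0 and 15 min, and a four-parameter Hill equation was fitted to the concentration-response data.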

For assay [15], the target named is M-phase phosphoprotein 8 (Homo sapiens) (UniProt Q99549). Description: qHTS Validation Assay for Inhibitors for MPP8 Chromodomain Interactions with Methylated Histone Tails (AID 488949).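 Further: 50 nM MPP8 with 50 nM peptide preformed then compounds added for 30 min; AlphaScreen signal from MPP8 chromodomain bound to biotinylated H3K9me3 peptide; top concentration of the series differs between compounds; nearly all actives have a fitted effect of over 55% in size.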 The method, boiled down: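 50 nM MPP8 + 50 nM b-H3K9me3 peptide, PBS pH 7.4/0.01% Tween-20, 30 min RT; + cpd 30 min RT; + AlphaScreen donor/Ni-chelate acceptor beads 10 ug/mL final, 30 min dark; luminescence read.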

For assay [16], the target named is Chromobox protein homolog 1 (Homo sapiens) (UniProt P83916). Description: qHTS Validation Assay for Inhibitors of HP1-beta Chromodomain Interactions with Methylated Histone Tails (AID 488953).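 Further: loss of AlphaScreen luminescence from HP1-beta binding biotinylated H3K9me3 peptide; series mostly up to about 110 µM; nearly all actives have a fitted effect of over 50% in size.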 The gist of the method: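 Measured as loss of AlphaScreen luminescence from streptavidin donor and nickel acceptor beads (10 ug/mL final) bridging HP1-beta and biotin-H3(1-18)K9me3, each 50 nM. Compounds met the preassembled complex for 30 min at RT.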

Assay [17] addresses Methanococcus maripaludis chaperonin (MmCpn) (UniProt Q6LX38). Kind of assay: High-Throughput Screening for Modulators of Cytosolic Chaperonin Activity: MmCpn Primary Screen (AID 488978).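 Further: 50 nM MmCpn enzyme hydrolysing 30 µM ATP at 37 °C.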 The method, boiled down: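 Steps: chaperonin 50 nM final; add compound, 5 min RT; start with ATP, 30 uM final; hold 10 min at 37C; add ADP Transcreener HTRF reagent, 5 min; read ex 320, em 590 and 665 nm.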

Assay [18] has as its target Beta-2 adrenergic receptor (Homo sapiens) (UniProt P07550). Kind of assay: qHTS validation assay of beta-arrestin-biased ligands of beta2-adrenergic receptor (AID 485366). The gist of the method:
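Tango cells (recombinant beta2-AR with recombinant beta-arrestin; recruitment releases tTA driving luciferase) were treated with compounds titrated up to 46 microM for 18 hr at 37 degrees C. Luminescence gave %Activity, and concentration-response curves were curve-classified.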

Assay [19] has as its target Thioredoxin reductase 1, cytoplasmic (Rattus norvegicus) (UniProt O89049). Description: qHTS Assay for Inhibitors of Mammalian Selenoprotein Thioredoxin Reductase 1 (TrxR1) (AID 488773).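 Further: drop in NADPH fluorescence over an 8 min run after selenite addition; series mostly up to about 57 µM; nearly all actives have a fitted effect of over 40% in size.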 The conditions noted are these: Potency: inhibition. The method, boiled down:
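Steps: enzyme (90 nM) plus NADPH (400 uM final), 5 min at ~22 deg C; compound added, 15 min; selenite (400 uM final) added; fluorescence followed for 8 min. Concentration-response curves derived from the normalized delta values.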

Records with an inconclusive call do not appear. Calls of active or inactive are those of the source. Unless noted, the call rests on the fitted dose curve; in most records, active means well fitted curve in the direction sought with a large enough effect; inconclusive means small, poorly fitted or top-dose-only effect, or another doubt; inactive means no such curve, though single readings can be large; an effect the other way counts as inactive or inconclusive.

Tumor susceptibility gene 101 protein (Homo sapiens), sequence (Q99816 whole entry, looked up, the tested form may be a part): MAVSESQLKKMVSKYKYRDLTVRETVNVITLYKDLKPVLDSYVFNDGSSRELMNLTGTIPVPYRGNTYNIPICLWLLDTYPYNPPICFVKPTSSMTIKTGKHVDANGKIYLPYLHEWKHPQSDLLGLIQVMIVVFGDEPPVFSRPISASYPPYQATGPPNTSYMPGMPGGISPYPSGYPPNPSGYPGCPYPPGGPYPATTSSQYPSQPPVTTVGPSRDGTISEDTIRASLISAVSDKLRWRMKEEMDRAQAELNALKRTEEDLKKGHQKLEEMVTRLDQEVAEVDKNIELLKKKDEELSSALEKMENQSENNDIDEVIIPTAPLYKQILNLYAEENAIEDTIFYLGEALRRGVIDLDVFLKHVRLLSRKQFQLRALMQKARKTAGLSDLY
Methanococcus maripaludis chaperonin (MmCpn), sequence (Q6LX38 1-543): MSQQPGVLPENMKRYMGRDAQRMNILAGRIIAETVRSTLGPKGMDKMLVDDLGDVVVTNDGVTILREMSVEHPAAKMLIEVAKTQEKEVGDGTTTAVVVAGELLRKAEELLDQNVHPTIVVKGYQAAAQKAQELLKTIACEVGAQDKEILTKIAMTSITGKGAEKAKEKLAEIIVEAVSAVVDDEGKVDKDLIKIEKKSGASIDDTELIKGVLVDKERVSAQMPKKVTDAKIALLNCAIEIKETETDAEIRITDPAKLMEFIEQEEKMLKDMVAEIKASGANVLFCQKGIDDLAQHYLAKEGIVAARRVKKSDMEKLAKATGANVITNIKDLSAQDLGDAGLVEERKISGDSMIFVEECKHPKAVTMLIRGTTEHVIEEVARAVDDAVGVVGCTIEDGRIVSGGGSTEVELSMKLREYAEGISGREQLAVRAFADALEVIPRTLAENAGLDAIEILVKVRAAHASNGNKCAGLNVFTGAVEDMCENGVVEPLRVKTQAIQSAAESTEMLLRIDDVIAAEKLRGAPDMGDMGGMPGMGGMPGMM
ATP-dependent DNA helicase Q1 (Homo sapiens), sequence (P46063 whole entry, looked up): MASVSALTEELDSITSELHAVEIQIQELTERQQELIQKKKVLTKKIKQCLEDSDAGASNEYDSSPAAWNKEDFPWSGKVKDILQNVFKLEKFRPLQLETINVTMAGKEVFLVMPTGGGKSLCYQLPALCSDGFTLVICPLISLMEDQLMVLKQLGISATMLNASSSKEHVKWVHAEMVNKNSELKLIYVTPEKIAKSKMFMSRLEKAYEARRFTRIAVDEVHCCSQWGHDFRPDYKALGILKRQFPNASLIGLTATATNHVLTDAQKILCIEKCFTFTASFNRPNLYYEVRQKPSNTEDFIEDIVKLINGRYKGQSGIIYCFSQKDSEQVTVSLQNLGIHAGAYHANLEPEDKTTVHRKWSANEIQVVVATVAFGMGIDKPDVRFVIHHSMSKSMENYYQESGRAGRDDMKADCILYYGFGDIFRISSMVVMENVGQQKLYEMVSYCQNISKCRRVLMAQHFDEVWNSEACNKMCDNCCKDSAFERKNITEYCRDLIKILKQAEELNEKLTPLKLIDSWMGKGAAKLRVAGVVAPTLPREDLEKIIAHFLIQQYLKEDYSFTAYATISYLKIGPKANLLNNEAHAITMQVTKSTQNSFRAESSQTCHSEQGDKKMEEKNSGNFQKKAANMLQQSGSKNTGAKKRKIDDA
Chromobox protein homolog 1 (Homo sapiens), sequence (P83916 whole entry, looked up): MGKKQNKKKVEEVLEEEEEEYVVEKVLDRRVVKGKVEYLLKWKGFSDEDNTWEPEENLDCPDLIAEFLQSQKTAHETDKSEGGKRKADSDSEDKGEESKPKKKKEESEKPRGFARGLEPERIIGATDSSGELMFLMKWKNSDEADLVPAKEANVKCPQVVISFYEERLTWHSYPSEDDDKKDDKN
Thioredoxin reductase 1, cytoplasmic (Rattus norvegicus), sequence (O89049 whole entry, looked up): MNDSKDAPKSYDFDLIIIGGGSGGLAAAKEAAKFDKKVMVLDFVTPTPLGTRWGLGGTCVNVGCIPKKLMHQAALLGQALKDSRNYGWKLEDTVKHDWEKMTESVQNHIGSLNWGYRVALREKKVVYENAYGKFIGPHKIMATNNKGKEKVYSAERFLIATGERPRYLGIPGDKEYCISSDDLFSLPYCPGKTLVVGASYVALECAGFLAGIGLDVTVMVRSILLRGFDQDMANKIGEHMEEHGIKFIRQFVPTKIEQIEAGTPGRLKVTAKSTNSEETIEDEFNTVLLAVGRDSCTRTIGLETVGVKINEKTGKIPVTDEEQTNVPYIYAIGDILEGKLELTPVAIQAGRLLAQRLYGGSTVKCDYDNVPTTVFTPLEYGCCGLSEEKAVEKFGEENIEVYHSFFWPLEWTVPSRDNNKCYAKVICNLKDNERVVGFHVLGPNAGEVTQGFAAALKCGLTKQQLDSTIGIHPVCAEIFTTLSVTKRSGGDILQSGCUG
DNA polymerase III PolC-type (Bacillus subtilis (strain 168)), sequence (P13267 whole entry, looked up): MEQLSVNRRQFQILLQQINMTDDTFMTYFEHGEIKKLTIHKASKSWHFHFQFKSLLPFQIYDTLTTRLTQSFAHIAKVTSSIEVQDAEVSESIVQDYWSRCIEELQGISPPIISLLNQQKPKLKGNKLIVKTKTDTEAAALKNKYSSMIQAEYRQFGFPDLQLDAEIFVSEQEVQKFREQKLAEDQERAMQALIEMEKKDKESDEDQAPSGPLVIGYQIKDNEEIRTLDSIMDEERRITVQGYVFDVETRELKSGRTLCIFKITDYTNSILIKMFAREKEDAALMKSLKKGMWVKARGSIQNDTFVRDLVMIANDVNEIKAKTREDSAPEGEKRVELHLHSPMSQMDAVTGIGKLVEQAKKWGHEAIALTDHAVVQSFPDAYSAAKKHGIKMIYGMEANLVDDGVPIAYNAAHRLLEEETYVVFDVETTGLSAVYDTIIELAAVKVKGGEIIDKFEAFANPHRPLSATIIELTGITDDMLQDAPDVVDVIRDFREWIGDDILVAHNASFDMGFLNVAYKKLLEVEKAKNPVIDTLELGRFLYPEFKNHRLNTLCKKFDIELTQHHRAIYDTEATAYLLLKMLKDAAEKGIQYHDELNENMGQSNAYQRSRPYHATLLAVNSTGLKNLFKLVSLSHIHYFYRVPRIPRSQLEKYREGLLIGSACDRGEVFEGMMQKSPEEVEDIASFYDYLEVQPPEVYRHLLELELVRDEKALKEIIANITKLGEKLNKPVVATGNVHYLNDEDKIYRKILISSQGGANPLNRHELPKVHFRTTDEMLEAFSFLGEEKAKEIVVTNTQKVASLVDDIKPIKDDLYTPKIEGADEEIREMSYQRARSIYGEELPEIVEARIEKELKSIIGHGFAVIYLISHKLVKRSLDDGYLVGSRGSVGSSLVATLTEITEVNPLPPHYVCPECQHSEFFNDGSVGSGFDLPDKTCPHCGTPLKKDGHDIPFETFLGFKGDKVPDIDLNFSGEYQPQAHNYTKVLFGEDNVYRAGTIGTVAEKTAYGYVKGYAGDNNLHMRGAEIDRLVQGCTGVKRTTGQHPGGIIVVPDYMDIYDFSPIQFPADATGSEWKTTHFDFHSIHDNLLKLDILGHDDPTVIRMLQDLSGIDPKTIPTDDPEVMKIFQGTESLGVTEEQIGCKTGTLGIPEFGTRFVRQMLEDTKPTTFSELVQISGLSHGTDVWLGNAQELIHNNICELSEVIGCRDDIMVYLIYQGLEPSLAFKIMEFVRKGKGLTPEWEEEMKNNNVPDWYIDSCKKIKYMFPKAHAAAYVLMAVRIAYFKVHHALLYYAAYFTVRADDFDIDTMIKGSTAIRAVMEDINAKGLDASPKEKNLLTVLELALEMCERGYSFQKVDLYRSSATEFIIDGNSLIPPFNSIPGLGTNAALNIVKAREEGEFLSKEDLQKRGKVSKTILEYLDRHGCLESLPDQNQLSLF
ATP-dependent 6-phosphofructokinase (Trypanosoma brucei brucei), sequence (O15648 whole entry, looked up): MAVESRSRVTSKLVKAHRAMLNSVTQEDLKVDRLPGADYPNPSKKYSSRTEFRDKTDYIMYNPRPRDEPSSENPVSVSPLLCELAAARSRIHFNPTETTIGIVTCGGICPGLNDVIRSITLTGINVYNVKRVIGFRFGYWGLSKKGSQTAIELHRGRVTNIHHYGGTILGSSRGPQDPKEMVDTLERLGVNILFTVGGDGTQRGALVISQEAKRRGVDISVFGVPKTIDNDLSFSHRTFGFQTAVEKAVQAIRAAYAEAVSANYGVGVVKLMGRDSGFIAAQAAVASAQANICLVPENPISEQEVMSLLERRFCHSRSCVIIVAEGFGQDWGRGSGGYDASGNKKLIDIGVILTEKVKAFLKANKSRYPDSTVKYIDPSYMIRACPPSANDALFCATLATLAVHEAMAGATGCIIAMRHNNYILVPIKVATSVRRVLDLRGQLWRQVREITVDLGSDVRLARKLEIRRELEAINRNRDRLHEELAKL
Ubiquitin carboxyl-terminal hydrolase 2 (Homo sapiens), sequence (O75604 whole entry, looked up): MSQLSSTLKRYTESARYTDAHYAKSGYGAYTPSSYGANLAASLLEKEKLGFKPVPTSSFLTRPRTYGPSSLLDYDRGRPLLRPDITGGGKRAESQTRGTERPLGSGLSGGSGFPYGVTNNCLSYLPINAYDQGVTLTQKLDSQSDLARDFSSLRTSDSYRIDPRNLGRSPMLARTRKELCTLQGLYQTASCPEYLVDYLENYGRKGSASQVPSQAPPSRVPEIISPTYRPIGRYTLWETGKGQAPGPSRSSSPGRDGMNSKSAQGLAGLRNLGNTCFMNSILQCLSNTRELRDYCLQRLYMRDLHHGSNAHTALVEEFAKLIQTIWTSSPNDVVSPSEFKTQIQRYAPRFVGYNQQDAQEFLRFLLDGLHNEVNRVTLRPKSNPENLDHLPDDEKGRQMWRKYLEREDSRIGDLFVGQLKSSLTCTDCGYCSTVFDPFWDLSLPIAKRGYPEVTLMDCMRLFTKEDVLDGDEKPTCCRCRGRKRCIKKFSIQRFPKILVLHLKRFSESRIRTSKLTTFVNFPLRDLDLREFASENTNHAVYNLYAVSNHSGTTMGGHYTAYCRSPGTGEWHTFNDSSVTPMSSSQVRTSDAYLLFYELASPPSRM

In the case of `CC(C)NC[C@H](O)c1ccc(O)c(O)c1`, the Potency entry in assay [1], in assay [2], in [3], in assay [4], in assay [10] and in assay [11] was “inactive” in each case. Also, the Potency entry in assay [12], in assay [14], in assay [15], in [16] and in assay [17] was “inactive” in each case. Also, the molecule was classed as inactive in assay [5], in assay [6], in assay [7], in [8], in assay [9] and in assay [13].
For the molecule `Nc1ncnc2c1ncn2[C@@H]1O[C@H](CO)[C@@H](O)[C@H]1O`, the Potency entry in [2], in [3], in assay [4], in assay [10], in assay [19] and in assay [14] was “inactive” each time. Moreover, the Potency result in [15], in assay [16] and in assay [17] was “inactive” throughout. The outcome in assay [6], in [7], in assay [8], in [18] and in [13] was inactive.
For `CNC(=O)Oc1ccc2c(c1)[C@]1(C)CCN(C)[C@@H]1N2C`, the Potency result in assay [1], in assay [2], in assay [3], in assay [4], in assay [11] and in assay [12] was “inactive” each time. The Potency entry in assay [19], in [14], in assay [16] and in assay [17] was “inactive” in each case. Also, the call in assay [5], in assay [6], in assay [7], in assay [8], in [9] and in assay [18] was inactive. For the same molecule, in [13], the call was inactive.
With `CC[C@H]1CN2CCc3cc(OC)c(OC)cc3[C@@H]2C[C@@H]1C[C@H]1NCCc2cc(OC)c(OC)cc21`, the Potency result in assay [1], in assay [3], in [10], in assay [19], in assay [15] and in [16] was “inactive” in each case. Besides, the Potency result in assay [17] is “inactive”. Further, the call in [6], in [7], in assay [8], in assay [18] and in [13] was inactive. Moreover, the Potency in [11] was 92.8 nM (active); in assay [12], 117 nM (active).
For `CC(C)(C)[C@]1(O)CCN2C[C@H]3c4ccccc4CCc4cccc(c43)[C@@H]2C1`, the Potency result in assay [2], in assay [3], in assay [10], in [19], in [14] and in [15] was “inactive” in each case. In addition, the Potency result in [16] and in [17] was “inactive” in each case. Moreover, the Potency in assay [4] was 5850 nM (active). For the same molecule, the molecule was called inactive in [6], in assay [7], in [8], in [9], in [18] and in [13].
For the molecule `COc1ccc(Cl)cc1C(=O)NCCc1ccc(S(=O)(=O)NC(=O)NC2CCCCC2)cc1`, the Potency result in assay [1], in [2], in assay [3], in assay [4], in assay [11] and in assay [12] was “inactive” each time. Also, the Potency result in assay [19], in assay [14], in [15], in [16] and in [17] was “inactive” throughout. The molecule was called inactive in assay [5], in [6], in assay [7], in [8], in assay [9] and in assay [18]. In addition, the call in assay [13] was inactive.
